# Assay outcomes: PubChem, National Center for Advancing Translational Sciences (NCATS)
# MCF10A rerep: inducers of DNA re-replication in MCF 10A breast cells | 350,000 compounds, 2.9% hits | MCF 10A DNA re-replication, Hoechst nuclear intensity, 48 h | Potency, µM (titrated, usually from 46.1 µM), without a hit: at the top dose activity, positive = re-replication, most hits filed as activators; further: % of control where 0% means no effect; nearly all actives have a fitted effect of over 50% in size
# KB-3-1 tox: kills parental KB-3-1 adenocarcinoma cells; KB-3-1 viability, CellTiter-Glo ATP luminescence, 72 h; Potency, µM (top dose mostly 46.1 µM), usual class: cytotoxic; 400,000 compounds, 1.4% hits; further: on the % scale 0 is the no-effect control and ±100 the full control effect; nearly all actives have a fitted effect of over 60% in size
#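 Using CellTiter-Glo luminescence, growth of non-resistant KB-3-1 adenocarcinoma cells is assessed 72 h after pin-tool compound addition at 37 °C. Normalized responses across the concentration series yield fitted curves.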
# PINK1 expr mod: modulators of PINK1 expression; PINK1 immunofluorescence, high-content cytometry, 24 h; 410,000 compounds, 0.2% hits; Potency, µM (titrated, usually from 76.6 µM), for inactives: at the top dose activation (PINK1 increase), hits mostly activators; active means well fitted activation curve with a large enough effect; inconclusive means small, poorly fitted or top-dose-only effect; cell line not stated here; further: % of control where 0% means no effect; nearly all actives have a fitted effect of over 65% in size
#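 Fluorescence from anti-PINK1 antibody, together with nuclear and cell stains, was scanned on a laser-scanning cytometer. Before staining, stable-line cells were incubated 24 hours with compounds at 5 concentrations; primary antibody 12 h at 10 degrees C.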
# KB-V1 cytotox: kills drug-selected multidrug resistant KB-V1 cells. KB-V1 MDR cells viability, CellTiter-Glo, 72 h. Potency, µM (series often up to 46.1 µM), actives largely listed as cytotoxic. 400,000 compounds, 3.4% hits; further: on the % scale 0 is the no-effect control and ±100 the full control effect; nearly all actives have a fitted effect of over 60% in size
#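 KB-V1, DMEM (no phenol red) + 10% FBS; cpd pin-transferred, titration series; 72 h, 37 degrees C; CellTiter-Glo, luminescence. Data normalized, curve-fit.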
# ALOX12 inh: inhibitors of human 12S-lipoxygenase ALOX12. P18054. purified 12hLO, xylenol orange hydroperoxide absorbance. Potency, µM (titrated, usually from 108 µM), for the others: at the highest dose activity change, negative = inhibition, usual class: inhibitors. 580,000 compounds, 1.1% hits; further: on the % scale 0 is the no-effect control and ±100 the full control effect
# Target sequence (P18054 whole entry, looked up): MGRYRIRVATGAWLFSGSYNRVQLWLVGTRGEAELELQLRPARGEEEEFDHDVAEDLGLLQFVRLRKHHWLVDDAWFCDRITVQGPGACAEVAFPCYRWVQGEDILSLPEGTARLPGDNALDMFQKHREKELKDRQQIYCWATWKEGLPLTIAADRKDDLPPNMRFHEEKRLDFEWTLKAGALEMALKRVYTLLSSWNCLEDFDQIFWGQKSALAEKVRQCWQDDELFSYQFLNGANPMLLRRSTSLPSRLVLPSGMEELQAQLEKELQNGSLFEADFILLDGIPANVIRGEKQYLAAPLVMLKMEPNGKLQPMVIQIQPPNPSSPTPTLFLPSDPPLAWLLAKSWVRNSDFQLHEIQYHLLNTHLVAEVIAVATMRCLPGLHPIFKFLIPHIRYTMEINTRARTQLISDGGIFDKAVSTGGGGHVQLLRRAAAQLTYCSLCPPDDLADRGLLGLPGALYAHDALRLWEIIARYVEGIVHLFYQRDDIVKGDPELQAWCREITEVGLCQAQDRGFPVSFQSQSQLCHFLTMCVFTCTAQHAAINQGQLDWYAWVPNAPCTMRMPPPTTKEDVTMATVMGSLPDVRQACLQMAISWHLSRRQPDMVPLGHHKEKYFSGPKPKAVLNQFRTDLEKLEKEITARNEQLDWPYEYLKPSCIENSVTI
#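 Hydroperoxide product was detected by ferrous iron/xylenol orange as the 573 to 405 nm absorbance ratio. Arachidonic acid at 40 uM (final) was turned over for 30 min at room temperature by 150 nM human 12hLO, pH 7.0 Hepes buffer, after 15 min compound preincubation.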
# SW480 rereplic: inducers of DNA re-replication in SW480 colon cancer cells. SW480 DNA re-replication, Hoechst DNA content imaging, 48 h. Potency, µM (highest dose often 46.1 µM), inactives show at the highest dose re-replication activation, most hits filed as activators. 340,000 compounds, 1.8% hits. AID 624297; further: % of control where 0% means no effect; nearly all actives have a fitted effect of over 55% in size
#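 Per well, 250 cells were exposed to pinned compound for 48 hr. Nuclear DNA was visualised with Hoechst (40 min, 37 C) and total object intensity recorded by fluorescence scanning.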
# * hit, by the source's call; i = inactive; ? = inconclusive; nt = not tested or not shown; ! = a repeat was not active; [ ] = another dose, or the depositor's remark. Shown are actives, neighbours in structure and some others; about 5.8% of the full set was active somewhere. Unless noted, the call rests on the fitted dose curve; in most records, active means well fitted curve in the direction sought with a large enough effect; inconclusive means small, poorly fitted or top-dose-only effect, or another doubt; inactive means no such curve, though single readings can be large; an effect the other way counts as inactive or inconclusive. Potency means the concentration at half of the fitted maximal effect.
SMILES,MCF10A rerep,KB-3-1 tox,PINK1 expr mod,KB-V1 cytotox,ALOX12 inh,SW480 rereplic
Cc1nn(-c2ccccc2)c2c1C(c1ccc3c(c1)OCO3)SCC(=O)N2 (configuration not stated),15µM*,i,nt,?,?,24%
CCOC(=O)[C@]12Cc3cc(OC)ccc3[C@H]1N(CCC(=O)OC)C(=O)c1cc(OC)ccc12,nt,5.2µM*,-1%,?,-18%,nt
c1cncc(CN2CCNCC2)c1,nt,nt,nt,nt,-24%,nt
CC(=O)c1cn(Cc2ccc(C#N)cc2)c2ccccc12,9%,i,6%,i,-2%,7.3µM*
CC(O)CNc1ccc([N+](=O)[O-])c2cccnc12 (configuration not stated),0%,i,-1%,i,-29%,0%
COc1ccc(-c2c(C#N)c(N)nc3c2c(=O)nc2sccn23)cc1OC,nt,nt,nt,nt,-27%,nt
COc1ccc(CN2C(=O)NC(=O)/C(=C/c3ccc(OC)c(OC)c3OC)C2=O)cc1,?,i,1%,i,?,-8%
O=C(Cc1ccccc1)N1CCN(Cc2ccc(Cl)cc2)CC1,19%,i,-1%,i,?,-2%
O=c1[nH]cnc2nc(-c3ccc(N(CCCl)CCCl)cc3)[nH]c12,15µM*,?,7%,?,-26%,9.2µM*
CCC(C)c1ccc(N2C(=O)NC(=O)/C(=C/c3cccn3CCOc3ccc(C)cc3)C2=O)cc1 (configuration not stated),21µM*,i,28%,i,?,17%
Cc1cccc(N2C(=O)/C(=C/c3ccc(N4CCN(C)CC4)o3)C(=O)NC2=S)c1C,?,i,9%,i,45µM*,291%
O=C1/C(=C\c2ccc(F)cc2)N2CCC1CC2,nt,nt,nt,nt,-26%,nt
N#CSCC(=O)N1c2ccccc2CCc2ccccc21,?,?,-2%,23µM*,-5%,?
CN1CCc2nc(N)c(C#N)c(-c3ccccc3)c2C1,0%,i,11%[38.3 µM],i,0%,-13%
Cc1cc(OCCCC(=O)NCc2cccs2)ccc1Cl,3%,i,4%,i,1%,?
CC(C)Nc1ccc(Nc2ccccc2)cc1,?,18µM*,6%,i,?,24µM*
O=C(c1ccc(Cl)cc1)C1CCCN(Cc2ccc3ncccc3c2)C1 (configuration not stated),?,?,1%,4.1µM*,13%,-2%
Cc1oc2cc(OCC(=O)N3CCN(CCO)CC3)ccc2c(=O)c1Oc1ccccc1,nt,nt,nt,nt,-1%,nt
O=[N+]([O-])c1ccc(NCCNS(=O)(=O)c2ccccc2)c2ncccc12,nt,nt,nt,nt,-4%,nt
CCc1ccc(N2C(=O)NC(=O)/C(=C\C=C\c3ccco3)C2=O)cc1,23µM*,?,0%,?,0%,18µM*
CCCCN1C(=O)/C(=C\c2ccco2)C(=O)N(CCc2ccccc2)C1=O,?,i,8%,i,?,3%
CN(C)c1ccc(C(=O)NC[C@H]2C[C@@H]3CCN2C[C@@H]3CN2CCN(c3ccc(F)cc3)CC2)cc1,nt,nt,nt,nt,63%,nt
CNCC(N)C(=O)O (configuration not stated),nt,nt,nt,nt,11%,nt
O=C1Nc2ccccc2CC12CN(Cc1ccncc1)C2,nt,nt,nt,nt,6%[12.5 µM],nt
O=[N+]([O-])/C=C\c1c[nH]c2ccccc12,nt,nt,nt,nt,33%,nt
SMILES,MCF10A rerep,KB-3-1 tox,PINK1 expr mod,KB-V1 cytotox,ALOX12 inh,SW480 rereplic
Cc1ccc(-n2nnnc2C2(NC(C)C)CCCCC2)cc1,nt,nt,nt,nt,5%,nt
CN1[C@@H]2CC[C@H]1CC(OC1c3ccccc3CCc3ccccc31)C2 (some centres not stated),-2%,i,0%,?,-11%,3.2µM*!
CC12CCC3C(CC=C4CC(O)CCC43C)C1C/C(=C\c1cccc(F)c1)C2=O (configuration not stated),5.8µM*,i,6%,i,17%,5%
Cn1cc([N+](=O)[O-])c(C(=O)Nc2ccc3c(C(F)(F)F)cc(=O)oc3c2)n1,?,?,-1%,i,0%,12µM*
O=C1NC(=O)N(c2ccccc2)C(=O)/C1=C\C=C\c1ccccc1,23µM*,?,0%,?,25µM*,3.3µM*
CCOC(=O)[C@]12Cc3cc4ccccc4cc3[C@H]1N(Cc1ccccc1)C(=O)c1ccccc12,nt,5.2µM*,-1%,?,?,nt
Cc1ccccc1CC(=O)N1CCN(C(C)c2nc(C3CC3)no2)CC1 (configuration not stated),nt,nt,nt,nt,-7%,nt
O=c1[nH]c(O)c(N=Nc2cccc(S(=O)(=O)N3CCOCC3)c2)c(=O)[nH]1,2%,i,1%,i,-16%,-7%
O=C(O)C1=NOC2CN(CC3CC3)CC12 (configuration not stated),nt,nt,nt,nt,1%[12.5 µM],nt
COCCN1C[C@H]2CN(CC3CC3)CCN2C1=O,nt,nt,nt,nt,-3%[176 µM],nt
CCCCn1c(NC(=O)c2ccc(Br)o2)c(C(=O)OCC)c2nc3ccccc3nc21,18µM*!,i,2%,i,-10%,16µM*!
C[C@]12CCC(=O)C=C1CC[C@@H]1[C@@H]2CC[C@@]2(C)[C@H]1CC[C@]2(C)O,?,i,0%,?,-14%,-10%
CC12CCC3C(CCC4(O)CC(O)CCC34C=O)C1(O)CCC2C1=CC(=O)OC1 (configuration not stated),?,1.3µM*,-1%,?,-3%,?
CC(C)(C)c1cc(C=C(C#N)C#N)cc(C(C)(C)C)c1O,?,1.3µM*,?,1µM*,?,-45%
CCOC(=O)c1sc(/N=C/c2c(O)n(-c3cccc(C)c3)c(=O)[nH]c2=O)c(C#N)c1C,?,i,-1%,21µM*,?,2%
CCOc1ccccc1N=C1SCCCN1C,13%,i,5%[38.3 µM],i,7.1µM*,-3%
CN1[C@@H]2CC[C@H]1CC(O[C@@H](c1ccccc1)c1ccc(Cl)cc1)C2 (some centres not stated),nt,nt,nt,nt,54%,nt
COc1ccccc1CNC(=O)CN1CCCC1=O,nt,nt,nt,nt,28%,nt
c1ccc(CN2C[C@H](c3ccc4c(c3)OCO4)[C@@H]3[C@H]2C2CCN3CC2)nc1,nt,nt,nt,nt,87%,nt
COc1cc2c(cc1OC)[C@@H]1C(=O)c3ccc(OC)c(CC=C(C)C)c3OC1CO2 (some centres not stated),nt,nt,20µM*,nt,nt,nt
N#CC(C#N)=Cc1ccc(O)c(O)c1,?,?,2%,i,25µM*!,13%
CC(C)Oc1cccc(NC(=O)c2cccn(Cc3ccc4c(c3)OC(F)(F)O4)c2=O)c1,13µM*,?,6%,i,0%,?
Cc1cccc(N2C(=O)NC(=O)/C(=C\c3cc(C)n(-c4sc5c(c4C#N)CCCC5)c3C)C2=O)c1C,21µM*,i,0%,?,?,-29%
